Compound activity as filed in PubChem.
Shown are actives, neighbours in structure and some others; about 5.7% of the full set was active somewhere.
KB-V1 MDR tox: KB-V1 MDR subline cytotoxicity | KB-V1 MDR cells viability, CellTiter-Glo, 72 h | Potency, µM (top dose mostly 46.1 µM), hits mostly cytotoxic | 400,000 compounds, 3.4% hits | AID 1347076; further: potency means the concentration at half of the fitted maximal effect; nearly all actives have a fitted effect of over 60% in size
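Luminescent ATP read-out (CellTiter-Glo, 10 min) measures survival of drug-selected KB-V1 MDR cells after 72 h, 37 degrees C compound exposure. Medium: phenol-red-free DMEM, 10% FBS. Values from fitted concentration-response curves.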
PI4K2A block: PI4K2A (human) kinase inhibition. Q9BTU6. activity change, negative = inhibition, % at 76.9 µM. AID 1346378. 420,000 compounds, 0.13% hits. purified PI4K2A, ADP-Glo luminescence, 1 h; active compounds read low; in the data active means activity change below about -50%; inconclusive means mostly about -30% to -49%;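 further: -100% = wells without enzyme as full effect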
Target sequence (Q9BTU6 whole entry, looked up): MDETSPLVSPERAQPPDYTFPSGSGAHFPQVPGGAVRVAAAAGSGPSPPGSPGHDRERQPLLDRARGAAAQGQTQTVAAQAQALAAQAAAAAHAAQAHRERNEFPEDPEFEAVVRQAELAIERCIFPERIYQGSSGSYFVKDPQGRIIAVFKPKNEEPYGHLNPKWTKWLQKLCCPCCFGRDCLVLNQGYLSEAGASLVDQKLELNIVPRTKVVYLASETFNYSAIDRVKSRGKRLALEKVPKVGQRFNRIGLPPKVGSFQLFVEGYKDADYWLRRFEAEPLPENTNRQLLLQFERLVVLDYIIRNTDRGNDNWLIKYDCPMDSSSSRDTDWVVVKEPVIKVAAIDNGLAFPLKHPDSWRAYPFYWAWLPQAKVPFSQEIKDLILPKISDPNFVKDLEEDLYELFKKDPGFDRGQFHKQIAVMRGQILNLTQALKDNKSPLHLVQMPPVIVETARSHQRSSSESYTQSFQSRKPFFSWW
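ADP-Glo luminescence measured ADP generated by PI4K2A enzyme (4 ug/mL before mixing) with 1.2 mM PI substrate (pre-mix) and 300 microM ATP (pre-mix). Tris pH7.5 buffer with MgCl2, Triton X-100; 1 h reaction at ambient temperature.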
Giardia kill: Giardia lamblia killing; AID 540267; 340,000 compounds, 0.15% hits; Giardia lamblia trophozoite viability; activity change, % at 7.66 µM, hits read low; in the data active means activity change below about -80%; inconclusive means between about -30% and that limit;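 further: parasites exposed to compound for two days anaerobically before the ATP read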
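Luminescent ATP signal served as the viability read-out, measured 15-30 min after adding ATP detection reagent to trophozoites that had been incubated with compounds for 48 hrs at 37 deg C anaerobically at 100 cells/well.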
A549 tox: kills or reduces viability of A549 cells in Nrf2 counter-screen; A549 ARE-Fluc cells, CellTiter-Fluor viability, 18-24 h; Potency, µM (series often up to 46 µM), for inactives: at the top dose activity change, negative = cytotoxicity, hits mostly inhibitors; 390,000 compounds, 0.16% hits; AID 504648; further: potency means the concentration at half of the fitted maximal effect
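A549 ARE_Fluc cells in 5% FBS OPTI-MEM were exposed to compounds in concentration-response for 18-24 h at 37 deg C. Viability was read by CellTiter-Fluor fluorescence (Ex 405/Em 525) after 30 min, before the luciferase read.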
KB-3-1 tox: KB-3-1 parental cell cytotoxicity; Potency, µM (titrated, usually from 46.1 µM), usual class: cytotoxic; KB-3-1 viability, CellTiter-Glo ATP luminescence, 72 h; 400,000 compounds, 1.4% hits; further: potency means the concentration at half of the fitted maximal effect; nearly all actives have a fitted effect of over 60% in size
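Here the drug-naive KB-3-1 line serves as comparator for MDR sub-line selectivity; cells received compound titrations, 72 h at 37 °C, then CellTiter-Glo readout.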
Nrf2 inh: inhibitors of Nrf2 signaling | Potency, µM (titrated, usually from 46 µM), without a hit: at the highest dose activity change, negative = inhibition, usual class: inhibitors | A549 ARE-Fluc reporter, luciferase luminescence, 18-24 h | AID 504444 | 360,000 compounds, 2.1% hits; further: potency means the concentration at half of the fitted maximal effect; nearly all actives have a fitted effect of over 60% in size
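In this cell-based qHTS, ARE-driven firefly luciferase in A549 cells reports Nrf2 activity; the luminescent signal after BugLite lysis is the measured value, with a prior CellTiter-Fluor read for cell health.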
Numbers without * were called inactive; i = inactive; ? = inconclusive; nt = no result given. Unless noted, the call rests on the fitted dose curve; in most records, active means well fitted curve in the direction sought with a large enough effect; inconclusive means small, poorly fitted or top-dose-only effect, or another doubt; inactive means no such curve, though single readings can be large; an effect the other way counts as inactive or inconclusive. Unless noted, on the % scale 0 is the no-effect control and ±100 the full control effect.

SMILES	KB-V1 MDR tox	PI4K2A block	Giardia kill	A549 tox	KB-3-1 tox	Nrf2 inh
N#Cc1nc(-c2ccc(OCc3ccc(Cl)cc3)cc2)oc1N1CCCCCC1	i	nt	2	1%	i	18%
COC(=O)[C@]12C[C@H](CC(=O)N3CCOCC3)C(=O)N(Cc3cccc4ccccc34)C1=C[C@H](COCc1ccccc1)O[C@@H]2C	nt	-6	nt	nt	nt	nt
CCOC(=O)[C@]12CCCCC/C=C\1N(CCc1ccc(Cl)cc1)C(=O)[C@H]2CC(=O)NCc1cccc2ccccc12	nt	-2	nt	nt	nt	nt
Cc1ccc(C(=O)N/N=C\c2ccc([N+](=O)[O-])o2)cn1	i	-1	?	-28%	?	?
CC(=O)CC[C@H]1CC[C@]2(CCCN(Cc3nccn3C)C2)O1	nt	3	nt	nt	nt	nt
O=C(O)c1cccc(CSc2nnc(COc3ccccc3)o2)c1	i	-7	1	3%	i	nt
CCOC(=O)C(C)Oc1cccc2c(=O)n(CC(=O)NCCc3ccccc3)ccc12 (centres undefined)	i	11	-20	7%	i	4%
CCOC(=O)C1=C(O)C(=O)NC(c2ccccc2)=C(OC2CCCCC2)C1	15µM*	8	-13	-6%	?	0%
O=C(Nc1nccs1)c1ccc(S(=O)(=O)NCC2CCCCC2)cc1	?	4	-1	-17%	i	13µM*
COc1cc(C=NN2CCN(C(c3ccccc3)c3ccccc3)CC2)cc(OC)c1OC(C)=O	nt	2	nt	nt	nt	nt
CC(=O)Oc1ccc(/C=C2/CCc3ccccc3C2=O)cc1	i	-79*	?	1%	i	?
O=[N+]([O-])c1ccccc1/C=N/N1CCN(c2ccc(Cl)cc2)CC1	10µM*	-1	10	-3%	?	2%
O=c1c2ccccc2nc(SCc2cccc(F)c2)n1Cc1ccco1	7.3µM*	1	7	0%	?	-11%
CCOC(=O)Cc1csc(-n2sc3ccccc3c2=O)n1	i	-11	1	1%	i	14%
Cc1ccccc1N1CC(c2nc3ccccc3n2CCC2CCCCC2)CC1=O (centres undefined)	i	-6	nt	-2%	i	23µM*
O=C(COc1ccccc1)Nc1cccc(-c2nc3cc4ccccc4cc3[nH]2)c1	9.2µM*	-16	-27	?	?	nt
CO/S(=N\S(=O)(=O)c1ccc(Cl)cc1)c1ccc([N+](=O)[O-])cc1 (centres undefined)	nt	-8	nt	nt	nt	nt
O=C(CNC(=O)C1CCCC1)OC(C(=O)Nc1cc(C(F)(F)F)ccc1Cl)c1ccccc1 (centres undefined)	nt	nt	nt	9%	nt	-12%
CCC[C@H]1[C@@H](NC(=O)c2ccc(Cl)cc2)CC[C@@]23CCCN2C(=O)CCC[C@@H]13	nt	0	nt	nt	nt	nt
Cc1cc(NC(=O)CSc2nc(-c3ccco3)cc(C(F)(F)F)n2)no1	?	-3	-22	?	0.82µM*	-17%
Cc1cc(C)c(NC2=NCC(=O)N2C2CCCCC2)c(C)c1	i	9	-9	2%	i	0%
CC1CCc2c(sc3nnn(CC(=O)Nc4ccccc4Cl)c(=O)c23)C1 (centres undefined)	i	0	nt	-13%	i	-10%
Cc1cc(C(=O)Nc2ccc(Nc3ccccc3)cc2)ccc1[N+](=O)[O-]	?	1	-10	-3%	?	?
Cc1ccc(SCc2ccc(C(=O)Nc3cccc([N+](=O)[O-])c3)cc2)cc1	i	-4	1	-22%	i	?
Cn1c(=O)c([N+](=O)[O-])c(Cl)c2ccccc21	i	-10	2	21µM*	?	?
SMILES	KB-V1 MDR tox	PI4K2A block	Giardia kill	A549 tox	KB-3-1 tox	Nrf2 inh
O=S(=O)(c1ccc2c(c1)C(=NO)c1cc(S(=O)(=O)N3CCCCC3)ccc1-2)N1CCCCC1	5.2µM*	3	-16	?	1.2µM*	?
CCc1ccccc1Nc1nc2ccccc2[nH]1	?	-3	-12	-1%	?	15µM*
O=c1c2sc3nc(N4CCOCC4)c4c(c3c2ncn1-c1ccccc1)CCCC4	?	1	16	11%	i	13µM*
Cc1cccc2sc(N(CCCN(C)C)C(=O)CN3C(=O)c4ccccc4C3=O)nc12	i	-3	-9	?	i	?
CCOC(=O)c1c(CN2CCOCC2)n(-c2ccccc2)c2cc(Br)c(O)cc12	i	3	0	-18%	i	-12%
Cc1sc(-c2cc3c([nH]c2=O)CC(c2ccccc2)CC3=O)nc1-c1ccc(Cl)cc1 (centres undefined)	0.82µM*	-2	nt	-2%	1µM*	?
COc1cccc(Cl)c1NC(=O)N1CCN(c2cc(C)nc3ccccc23)CC1	?	-1	11	?	i	23µM*
CCOC(=O)[C@]12CCCCC/C=C\1N(Cc1ccc(OC)cc1)C(=O)[C@H]2CC(=O)NCc1cccs1	nt	-5	nt	nt	nt	nt
O=C(Cc1ccccc1)N/N=C/c1ccc([N+](=O)[O-])s1	15µM*	-1	-91*	?	?	21µM*
Cc1ccc(NC(=O)c2ccc(C)c(S(=O)(=O)N3CCOCC3)c2)nc1	15µM*	6	-24	3%	i	?
CC1(C)CC(=O)C=C(C(=O)N2CCCC(C(=O)c3cccc(C(F)(F)F)c3)C2)O1 (centres undefined)	nt	-6	22	?	nt	9.2µM*
Cc1ccc(CNCc2cc3c(C(C)(C)C)nn(-c4ccccc4)c3[nH]c2=O)cc1	23µM*	4	15	-15%	i	?
COc1ccc(/C=C2\CCC/C(=C\c3ccc(OC)c(OC)c3OC)C2=O)c(OC)c1OC	i	-3	15	?	i	8.2µM*
CCCCC(=O)N(Cc1ccccc1)c1ccccc1C(=O)Nc1cc(OC)ccc1OC	nt	1	nt	nt	nt	nt
CCCC(=O)Nc1cccc(OCc2cc(=O)n3cccc(C)c3n2)c1	nt	-5	nt	7%	nt	nt
COc1ccc(CN2CC(=O)N(c3ccc(C)cc3C)C2=S)cc1OC	?	-11	0	-14%	i	13µM*
COc1ccc(C)cc1Cn1nnc2ccccc21	i	1	4	7%	i	-12%
CCC(C(=O)Nc1ccccc1N1CCCC1)c1cccc(OC)c1 (centres undefined)	nt	-2	nt	nt	nt	nt
C[C@H]1[C@@H](OC(=O)NCc2ccc(Cl)c(Cl)c2)CC[C@@]23CCCN2C(=O)CCC[C@@H]13	nt	-4	nt	nt	nt	nt
CCOc1ccc2nc(Cl)c(C3CC(c4ccco4)=NN3S(C)(=O)=O)cc2c1 (centres undefined)	?	5	-2	-1%	i	1%
COC(=O)C1CN(Cc2ccccc2)CCS(=O)(=O)N1Cc1cn(Cc2ccc(F)cc2)nn1 (centres undefined)	nt	-10	nt	nt	nt	nt
Cc1cccc(-c2noc(CN(C)C(=O)COc3ccccc3)n2)c1	i	0	-21	1%	i	-3%
